Results: PubChem BioAssay (NCATS)
Records with an inconclusive call do not appear. A call without a number means that no potency is given here. Activity calls are given as the source filed them. The call rests on the fitted dose curve; in most records, active means well fitted curve in the direction sought with a large enough effect; inconclusive means small, poorly fitted or top-dose-only effect, or another doubt; inactive means no such curve, though single readings can be large; an effect the other way counts as inactive or inconclusive.

What was measured:
[1] = qHTS of pediatric cancer cell lines to identify multiple opportunities for drug repurposing: Primary screen for NB1643 cells (AID 1347099); further: nearly all actives have a fitted effect of over 50% in size; further: potency means the concentration at half of the fitted maximal effect
How it was run: (§1)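 Plated cells (500-1,000 per well, growth media) were allowed to settle for 5 hours, treated with compound dilutions for 48 hours, then lysed with CellTiter-Glo for 15 min at room temperature before luminescence reading.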

[2] = qHTS of pediatric cancer cell lines to identify multiple opportunities for drug repurposing: Primary screen for MG 63 (6-TG R) cells (AID 1347105); further: nearly all actives have a fitted effect of over 50% in size; further: potency means the concentration at half of the fitted maximal effect
How it was run: as §1

[3] = qHTS of pediatric cancer cell lines to identify multiple opportunities for drug repurposing: Primary screen for control Hh wild type fibroblast cells (AID 1347106);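 further: series mostly up to about 46 µM; a drop in luminescence marks cytotoxicity and a rise apparent proliferation; nearly all actives have a fitted effect of over 55% in size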
How it was run: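 Cells (500-1,000/well) in growth media were settled 5 h at 37 degrees C, then given compounds for 48 h. Viability was read as CellTiter-Glo luminescence. Primary runs used MIPE at 11 points (0.78 nM-46 µM) and NPC at 8 points (0.59 nM-46 µM); follow-ups used 11 points.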

[4] = qHTS of pediatric cancer cell lines to identify multiple opportunities for drug repurposing: Primary screen for OHS-50 cells (AID 1347103); further: nearly all actives have a fitted effect of over 40% in size; further: potency means the concentration at half of the fitted maximal effect
How it was run: (§2)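 Cells (500-1,000/well) rested 5 h, then received compounds for 48 h; metabolically active cells were measured by CellTiter-Glo luminescence. Final concentrations spanned up to 46 µM (MIPE, 11-point) or 0.59 nM-46 µM (NPC, 8-point) in primary screens, 11-point in follow-ups.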

[5] = qHTS of pediatric cancer cell lines to identify multiple opportunities for drug repurposing: Primary screen for RD cells (AID 1347104); further: nearly all actives have a fitted effect of over 55% in size; further: potency means the concentration at half of the fitted maximal effect
How it was run: as §1

[6] = qHTS of pediatric cancer cell lines to identify multiple opportunities for drug repurposing: Primary screen for Rh30 cells (AID 1347107); further: nearly all actives have a fitted effect of over 75% in size; further: potency means the concentration at half of the fitted maximal effect
How it was run: (§3)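 Viability after 48 h compound treatment at 37C, 500-1,000 cells/well, read as ATP luminescence with CellTiter-Glo. Primary screens used 11-point (MIPE, 0.78 nM-46 µM) or 8-point (NPC, 0.59 nM-46 µM) final concentrations; follow-up screens used 11-point dilutions.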

[7] = qHTS of pediatric cancer cell lines to identify multiple opportunities for drug repurposing: Primary screen for Rh41 cells (AID 1347108); further: nearly all actives have a fitted effect of over 70% in size; further: potency means the concentration at half of the fitted maximal effect
How it was run: as §1

[8] = qHTS of pediatric cancer cell lines to identify multiple opportunities for drug repurposing: Primary screen for LAN-5 cells (AID 1347100); further: potency means the concentration at half of the fitted maximal effect
How it was run: as §3

[9] = qHTS of pediatric cancer cell lines to identify multiple opportunities for drug repurposing: Primary screen for BT-12 cells (AID 1347101); further: nearly all actives have a fitted effect of over 25% in size; further: potency means the concentration at half of the fitted maximal effect
How it was run: as §2

[10] = qHTS of pediatric cancer cell lines to identify multiple opportunities for drug repurposing: Primary screen for Rh18 cells (AID 1347102); further: nearly all actives have a fitted effect of over 65% in size; further: potency means the concentration at half of the fitted maximal effect
How it was run: as §3

Compound | Potency [1] | Potency [2] | Potency [3] | Potency [4] | Potency [5] | Potency [6] | Potency [7] | Potency [8] | Potency [9] | Potency [10]
O=C1NC(=O)C(c2cnc3ccccn23)=C1c1cn2c3c(cccc13)CN(C(=O)N1CCOCC1)CC2 | 20.9 µM (active) | 0.469 µM (active) | inactive | – | – | – | – | – | – | –
O=C(Nc1cccc2c(=O)cc(-c3nn[nH]n3)oc12)c1ccc(OCCCCc2ccccc2)cc1 | inactive | inactive | inactive | 24.3 µM (active) | 37.2 µM (active) | inactive | inactive | – | – | –
COc1cc2c(cc1Cc1cccc(Cl)c1F)c(=O)c(C(=O)O)cn2[C@H](CO)C(C)C | 23.5 µM (active) | – | inactive | 27.3 µM (active) | – | – | – | – | – | –
O=C(NCCCCN1CCOCC1)c1cc2ccccc2o1 | – | inactive | inactive | inactive | inactive | – | inactive | inactive | inactive | inactive
CC(C)C[C@@H](N)[C@H](O)C(=O)N[C@H](C(=O)N[C@H](C(=O)N[C@@H](CC(=O)O)C(=O)O)C(C)C)C(C)C | – | inactive | – | inactive | inactive | – | – | inactive | inactive | inactive
C[C@@H](O[C@H]1OCCN(Cc2n[nH]c(=O)[nH]2)[C@@H]1c1ccc(F)cc1)c1cc(C(F)(F)F)cc(C(F)(F)F)c1 | 23.5 µM (active) | – | inactive | – | – | – | – | – | – | –
CN1CCc2c(n(Cc3ccc(C(=O)NO)cc3)c3ccccc23)C1 | 11.8 µM (active) | – | inactive | – | 18.7 µM (active) | inactive | 11.8 µM (active) | – | – | 18.7 µM (active)
O=C(Nc1ncc(SCCN2CCCC2)s1)[C@]1(c2ccc(S(=O)(=O)C3CC3)cc2)C[C@@H]1C1CCCCC1 | – | 29.6 µM (active) | inactive | 24.3 µM (active) | 14.8 µM (active) | 20.9 µM (active) | 18.7 µM (active) | 23.5 µM (active) | 27.3 µM (active) | 20.9 µM (active)
Cc1cn([C@@H]2C[C@@H](O)[C@H](CO)O2)c(=O)[nH]c1=O | – | inactive | inactive | inactive | inactive | inactive | inactive | inactive | inactive | inactive
CC(C)C[C@@H](C(=O)N[C@H](C(=O)OC1CCCC1)c1ccccc1)[C@H](O)C(=O)NO | 18.7 µM (active) | – | inactive | 21.7 µM (active) | – | – | – | – | – | –
COc1ccc2nc3cc(Cl)ccc3c(Nc3cc(CN4CCCC4)c(O)c(CN4CCCC4)c3)c2n1 | inactive | inactive | inactive | – | – | inactive | inactive | – | – | inactive
CC[C@H](C)C(=O)O[C@H]1C[C@H](O)C=C2C=C[C@H](C)[C@H](CC[C@@H](O)C[C@@H](O)CC(=O)O)[C@H]21 | – | inactive | inactive | inactive | inactive | inactive | inactive | inactive | inactive | inactive
CC1(C)C(N(O)C(=O)Nc2ccc(Cl)cc2)N(c2ccc(Cl)cc2)C(=O)N1CC(=O)NN=CC=Cc1ccc([N+](=O)[O-])o1 (configuration not stated) | 20.9 µM (active) | – | – | – | – | – | 14.8 µM (active) | – | – | 20.9 µM (active)
CC(C)(OCc1nn(Cc2ccccc2)c2ccccc12)C(=O)O | – | inactive | inactive | inactive | inactive | inactive | inactive | inactive | inactive | inactive
COc1nccc(-c2c(-c3ccc(F)cc3)ncn2C2CCC(O)CC2)n1 (configuration not stated) | – | inactive | – | inactive | inactive | – | inactive | inactive | inactive | inactive
COc1ccnc(CS(=O)c2nc3ccc(OC(F)F)cc3[nH]2)c1OC (configuration not stated) | – | inactive | – | inactive | inactive | inactive | inactive | inactive | inactive | inactive
C=C1[C@H](n2cnc3c(=O)[nH]c(N)nc32)C[C@H](O)[C@H]1CO | inactive | – | inactive | – | – | inactive | inactive | – | – | inactive
Cc1ccccc1C(=O)c1ccc(Nc2ccc(Br)cc2N)cc1Cl | 20.9 µM (active) | – | inactive | – | – | – | – | – | – | –
Cc1nc2c([nH]1)CCN(C(=O)c1ccc(NC(=O)c3ccccc3-c3ccccc3)cc1)c1ccccc1-2 | inactive | – | inactive | – | inactive | inactive | inactive | – | – | inactive
Cc1ccccc1-n1c(Cn2nc(-c3cccc(O)c3)c3c(N)ncnc32)nc2cccc(C)c2c1=O | 0.833 µM (active) | – | inactive | 0.0385 µM (active) | 0.118 µM (active) | inactive | 3.72 µM (active) | – | – | –
Cc1[nH]c(C=C2C(=O)Nc3ccc(S(=O)(=O)N(C)c4cccc(Cl)c4)cc32)c(C)c1C(=O)N1CCN(C)CC1 | – | – | inactive | 19.3 µM (active) | 29.6 µM (active) | 18.7 µM (active) | – | 9.35 µM (active) | 17.2 µM (active) | 23.5 µM (active)
CCN(CC)CCCCNc1nc2cc(Cl)c(Cl)cc2nc1-c1ccc(-c2cccs2)s1 | – | 18.7 µM (active) | inactive | 19.3 µM (active) | 18.7 µM (active) | – | 23.5 µM (active) | 26.4 µM (active) | 34.3 µM (active) | 18.7 µM (active)
